PubChem BioAssay AID602327 (NMMLSC, 2012)
Some of the results follow. Values without a mark were called inactive. The source made the active and inactive calls. Cut-off read from the data, not from the text of the source: active = inhibition above about 25%; inactive = the rest.

Molecular target: Lethal factor (Bacillus anthracis) (UniProt P15917)
Assay: anthrax lethal factor cleavage blockers – biochemical, multiplex microsphere, confirmation (AID 602327)
Details: multiplex microsphere protease cleavage assay; at 10 µM; stronger effect = higher value

Lethal factor (Bacillus anthracis), sequence (P15917 whole entry, looked up): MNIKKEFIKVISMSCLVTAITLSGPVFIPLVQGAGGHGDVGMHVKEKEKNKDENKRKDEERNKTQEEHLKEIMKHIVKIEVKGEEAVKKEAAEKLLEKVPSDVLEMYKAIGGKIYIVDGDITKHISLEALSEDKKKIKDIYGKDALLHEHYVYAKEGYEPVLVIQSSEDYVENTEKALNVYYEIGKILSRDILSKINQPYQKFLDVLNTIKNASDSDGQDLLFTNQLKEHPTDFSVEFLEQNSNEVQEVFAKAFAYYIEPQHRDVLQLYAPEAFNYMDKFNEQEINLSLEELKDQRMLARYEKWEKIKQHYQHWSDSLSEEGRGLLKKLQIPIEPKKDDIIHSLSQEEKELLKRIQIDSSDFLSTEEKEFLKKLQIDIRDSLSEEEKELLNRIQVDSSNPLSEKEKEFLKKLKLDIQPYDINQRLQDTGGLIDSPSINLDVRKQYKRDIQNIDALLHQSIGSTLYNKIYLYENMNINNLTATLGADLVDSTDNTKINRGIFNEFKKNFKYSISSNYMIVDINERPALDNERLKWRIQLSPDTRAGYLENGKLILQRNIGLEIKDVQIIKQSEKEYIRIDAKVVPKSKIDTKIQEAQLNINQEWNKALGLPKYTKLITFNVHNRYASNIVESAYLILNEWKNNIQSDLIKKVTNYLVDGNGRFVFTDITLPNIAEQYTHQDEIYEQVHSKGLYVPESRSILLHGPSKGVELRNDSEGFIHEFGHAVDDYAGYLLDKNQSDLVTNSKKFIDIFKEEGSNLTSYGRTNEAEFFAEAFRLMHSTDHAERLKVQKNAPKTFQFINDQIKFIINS

Row | SMILES | inhibition
1 | O=C(CN1CCN(c2ccccc2O)CC1)NC(=O)NCc1ccccc1 | -1.7%
2 | Cc1cc2cc(CNC(=O)c3ccc(S(=O)(=O)N4CCOCC4)cc3)ccc2[nH]1 | -0.8%
3 | CC(=O)OCCN(CCCn1c(-c2ccncc2)nc2ccccc21)c1nc(-c2ccc(C)cc2)cs1 | 0.3%
4 | O=C(OCC(=O)c1c[nH]c2ccccc12)c1cccc(O)c1 | -2.5%
5 | Cc1cc2ccccc2n1CCNC(=O)COc1ccc2ccccc2c1 | 0.2%
6 | Cc1ccc(CNC(=O)c2cccc3c2C(=O)c2ccc(N4CCC(C)CC4)cc2S3(=O)=O)cc1 | 7.9%
7 | COc1ccc(-c2cc3c(c4c2ccn4C)C2CCC3C2)cn1 (stereo not drawn) | 26.4% (active)
8 | CCOc1ncccc1C(=O)OCC(=O)c1c[nH]c2ccccc12 | 10.4%
